According to PubChem BioAssay AID1359 (The Scripps Research Institute Molecular Screening Center, 2008):
Out of some 220,000 compounds screened, about 970 (0.44%) were called active. Shown is part of a subset that was picked to be rich in actives. Values without a mark were called inactive. Rule as the data show it: active = activation above about 27%; inactive = the rest.

biological target: Neuropeptide Y receptor type 2 (Homo sapiens) (UniProt P49146); experiment: human Y2 receptor positive modulation or activation – cell-based, primary screen (AID 1359); details: cells expressing NPY-Y2, potentiator/agonist read-out; at 3.6 µM; active compounds read high;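 also: cells stimulated with NPY near EC25 plus isoproterenol at EC100; 0% = vehicle plus submaximal agonist and 100% = vehicle plus saturating agonist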
Sequence (P49146 whole entry, looked up): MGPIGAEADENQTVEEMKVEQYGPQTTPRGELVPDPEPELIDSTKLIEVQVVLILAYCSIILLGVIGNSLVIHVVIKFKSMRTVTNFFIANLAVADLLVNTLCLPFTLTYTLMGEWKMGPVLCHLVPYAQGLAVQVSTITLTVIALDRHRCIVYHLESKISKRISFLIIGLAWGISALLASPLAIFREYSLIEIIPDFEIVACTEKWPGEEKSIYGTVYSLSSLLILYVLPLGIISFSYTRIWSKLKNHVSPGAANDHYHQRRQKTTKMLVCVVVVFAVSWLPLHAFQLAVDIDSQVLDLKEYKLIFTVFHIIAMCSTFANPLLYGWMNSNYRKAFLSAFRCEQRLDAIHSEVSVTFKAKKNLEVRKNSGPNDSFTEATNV

Row | Structure (SMILES) | activation
1 | COc1cccc(NC(=S)NC(=O)c2c(Cl)c(C)nn2C)c1 | -1.69%
2 | CCC(=O)N1CCC(C(N)=O)(N2CCCCC2)CC1 | -10.4%
3 | C/C(=N\NS(=O)(=O)c1ccc(Br)cc1)c1cccs1 | 2.42%
4 | CSc1ccc(NC(=O)/C=C/C(=O)O)cc1 | -0.23%
5 | COc1ccccc1N1CCN(C(=O)CSc2ncnc3c2cnn3-c2ccc(C)c(C)c2)CC1 | -4.38%
6 | Cc1cccc(C)c1Nc1c(-c2ccccc2O)nc2ncccn12 | 56.5% (active)
7 | C/C(=C\c1ccco1)CN1CCC(N2CCC(C(=O)N3CCOCC3)CC2)CC1 | -15.1%
8 | CC(CCc1ccccc1)NCC(O)c1cccc([N+](=O)[O-])c1 (stereo unspecified) | 87.1% (active)
9 | CC(=O)C1C(c2ccc(Cl)cc2)NC(=O)NC1(O)C(F)(F)F (stereo unspecified) | -6.52%
10 | Cc1ccc(-c2c[n+](=O)c3c(n2[O-])CCC3)cc1 | -8.75%
11 | CCNS(=O)(=O)c1ccc(NC(=O)Nc2cccc(C(F)(F)F)c2)cc1 | 24.5%
12 | CCN(CC)CC(=O)c1c[nH]c2ccc(OC)cc12 | 0.4%
13 | Cc1ccccc1/[N+]([O-])=C/c1ccncc1 | -7.27%
14 | Cc1nc([N+](=O)[O-])cn1CC(=O)Nc1ccc2c(c1)OCO2 | -19.2%
15 | CC(=O)C1C(c2cccc(Oc3ccccc3)c2)NC(=O)NC1(O)C(F)(F)F (stereo unspecified) | 6.91%
16 | Cc1c(C(=O)NCCCc2ccccc2)cccc1[N+](=O)[O-] | 2.52%
17 | O=C(CCn1nnc2ccccc2c1=O)N[C@@H](Cc1c[nH]c2ccccc12)C(=O)O | 13.2%
18 | CC(=O)c1ccc2c(c1)OCCOCCOc1ccc(C(C)=O)cc1OCCOCCO2 | 43.3% (active)
19 | O=C(CN1CCN(Cc2ccccc2)CC1)NC(c1ccccc1)c1ccccc1 | -14%
20 | Cc1noc(COc2ccccc2OCC(O)CNC(C)(C)C)n1 (stereo unspecified) | 102% (active)
21 | COC(=O)c1ccc(COc2ccc(/C=N/NC(=O)C(=O)Nc3ccc(OC)cc3)cc2OC)o1 | -3.63%
22 | CCN(C(=O)COC(=O)c1cc(S(=O)(=O)N2CCc3ccccc32)ccc1OC)C1CCS(=O)(=O)C1 (stereo unspecified) | -3.32%
23 | C=CCSc1nnc(NC(=O)c2ccc(NC(C)=O)cc2)s1 | -3.89%
24 | CCOc1ccc(NC(=O)c2ccccc2NS(C)(=O)=O)cc1 | 2.32%
25 | O=C(COC(=O)c1ccc[nH]c1=O)Nc1ccc2c(c1)OC(F)(F)O2 | -11.7%
26 | O=c1cc(N2CCN(Cc3ccccc3)CC2)c(-c2ccccc2)n[nH]1 | 12.9%
